Laboratory results as given in PubChem BioAssay AID1619 (SRMLSC, 2009).
In all, about 220,000 compounds went through this assay and about 830 (0.38%) were called active.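 The calls were made as follows: active = compound inhibiting the enzyme by more than half at any dose during confirmatory dose-response retesting; inconclusive = strong single-dose inhibitors picked by rank but not retested; inactive = the rest.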 A selection follows. Measured potencies and affinities stand elsewhere.

These molecules were tested against Leucine aminopeptidase (Plasmodium falciparum (isolate 3D7)) (UniProt Q8IL11) (assay: P. falciparum M17LAP inhibitors, primary screen, biochemical, fluorogenic H-Leu-NHMec substrate, 1536-well (AID 1619;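 also: plate controls were full reaction with DMSO carrier for no effect and no enzyme background for full effect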)). Conditions: recombinant M17LAP, H-Leu-NHMec fluorogenic kinetic assay; at 30 µM; stronger effect = higher value.
Sequence of Leucine aminopeptidase (Plasmodium falciparum (isolate 3D7)) (Q8IL11 whole entry, looked up): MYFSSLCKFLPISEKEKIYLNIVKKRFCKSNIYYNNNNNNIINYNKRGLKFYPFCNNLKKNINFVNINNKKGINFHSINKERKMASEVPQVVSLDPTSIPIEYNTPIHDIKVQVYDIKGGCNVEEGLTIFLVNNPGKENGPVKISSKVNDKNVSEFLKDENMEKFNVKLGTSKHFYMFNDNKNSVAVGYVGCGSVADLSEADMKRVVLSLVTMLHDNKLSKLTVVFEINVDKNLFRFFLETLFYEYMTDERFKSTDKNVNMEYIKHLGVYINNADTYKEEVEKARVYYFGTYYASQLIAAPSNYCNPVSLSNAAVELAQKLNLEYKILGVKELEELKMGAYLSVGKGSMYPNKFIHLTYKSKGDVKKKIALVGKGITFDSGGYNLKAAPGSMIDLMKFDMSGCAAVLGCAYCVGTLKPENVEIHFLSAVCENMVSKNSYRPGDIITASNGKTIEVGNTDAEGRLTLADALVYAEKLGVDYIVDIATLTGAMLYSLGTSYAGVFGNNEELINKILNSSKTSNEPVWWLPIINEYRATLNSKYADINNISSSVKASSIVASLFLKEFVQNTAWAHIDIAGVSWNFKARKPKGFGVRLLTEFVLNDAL

inhibition, inactive:
S=c1cnc2ccccc2[nH]1 6.02%
N#CCCn1cc(C(=O)N2CCCCC2)c(-c2cccc([N+](=O)[O-])c2)n1 4.89%
CC1(C)CC(=O)C(C(C2=C(O)CC(C)(C)CC2=O)c2ccc(Cl)c([N+](=O)[O-])c2)C(=O)C1 (stereo not given) 7.5%
CN(C)/C=N/c1sc2c(c1C#N)CCCCC2 5.07%
CN(C)/C=N/c1sc2c(c1C#N)CCCC2 0.79%
COc1cc(CNC2CCCC2)cc(Cl)c1OCc1ccccc1F -3.97%
CC(NC(=O)c1ccc(Br)cc1)c1ccccc1 (stereo not given) 12.4%
Cc1nc(-c2cccc(Cl)c2)n[nH]1 -5.31%
CCn1c(-c2cccc(Cl)c2)n[nH]c1=S 6.53%
COC(=O)CN1C(=O)C(O)(CC(=O)c2ccc(Cl)cc2)c2ccccc21 (stereo not given) 12.1%
C/C(=N/NC(=O)CSCc1ccc(Cl)cc1)c1cccc(NC(=O)c2ccccc2)c1 -0.71%
CN(C)C(=S)Nc1cccc(-c2n[nH]c(=S)o2)c1 4%
O=C(CCN1C(=O)c2ccccc2C1=O)Nc1ccc2c(c1)OCCO2 10.7%
CC1CC(=O)N(CC(=O)NCc2ccc3c(c2)OCO3)c2ccccc2S1 (stereo not given) 24%
O=C(CN1C(=O)CCSc2ccccc21)Nc1ccc2c(c1)OCO2 48.6%
CC1CC(=O)N(CC(=O)Nc2ccc3c(c2)OCCO3)c2ccccc2S1 (stereo not given) 51.7%
O=C(CN1C(=O)c2cccc3cccc1c23)Nc1ccc2c(c1)OCO2 31.3%
O=C(CN1C(=O)CSc2ccccc21)Nc1ccc2c(c1)OCCO2 12.7%
O=C(CCCNS(=O)(=O)c1cccs1)N1CCc2ccccc2C1 -15.3%
COc1ccccc1C(=O)N(NC(=O)Oc1ccccc1)C(C)(C)C -4.52%
COc1cc(/C=N/NC(=O)c2nonc2N)cc(OC)c1OC 12.6%
S=C(Nc1ccccc1)N(CCN1CCOCC1)Cc1cccc(Cl)c1 3.82%
CCOC(=O)c1[nH]c2ccc(Br)cc2c1NC(=O)CCN1CCCC(C)C1 (stereo not given) 19.3%
CCC(C)(C)NC(=O)CN(C(=O)c1snc(C(N)=O)c1N)c1ccc(OC)c(OC)c1 -0.26%
Cn1cnnc1SCC(=O)Nc1ccc(Br)cc1F 4.31%
COC(=O)c1ccc(Cl)c(NC(C)=O)c1 4.44%
COC(=O)c1ccc(Cl)c(NC(=O)CN2CCN(C)CC2)c1 -7.62%
O=C(CSCC(=O)Nc1cccc2ccccc12)Nc1cccc2ccccc12 -9.94%
CCCn1c(SCC(=O)Nc2ccccc2CC)nnc1C(C)C -2.04%
O=C(CSc1ccccn1)Nc1cccc2ccccc12 6.7%
CC(C)n1cnnc1SCC(=O)Nc1ccc(Br)cc1F -3.86%
CCc1ccccc1NC(=O)CSc1n[nH]c(C)c1[N+](=O)[O-] -11.3%
C/C(=C\C(=O)c1ccccc1)Nc1ccc2c(c1)OCO2 -1.02%
CCOC(=O)c1cnc(SC)nc1Oc1cccc(NS(=O)(=O)c2ccccc2)c1 12.5%
COc1ccc(-c2nc(C)c(C(C)=O)n2O)cc1[N+](=O)[O-] 39.5%
O=C(COn1nnc2ccc(C(F)(F)F)cc21)Nc1c(Cl)cccc1Cl -14.4%
FC(F)(F)c1ccnc(NCc2ccco2)n1 5.81%
O=C(CN1C(=O)S/C(=C\C=C\c2ccccc2)C1=O)Nc1ccc(C(=O)O)cc1 15.3%
O=C(CN1C(=O)S/C(=C\C=C\c2ccccc2)C1=O)Nc1ccc(O)cc1 9.74%
Cc1ccc(C)c2nc(SCC(=O)N3CCCc4ccccc43)c(C#N)cc12 -4.2%
CC(=O)NCC(=O)N1CCCC(C(=O)c2ccc(-c3ccccc3)c(F)c2)C1 (stereo not given) -3.83%
Cc1cc(Nc2ccc([N+](=O)[O-])cc2)nc2ccccc12 13.7%
CCOc1ccc(NC(=O)C2C3CC/C=C\CCC32)cc1 (stereo not given) 4.68%
CC(C)OC(=O)C1CC=CCC1C(=O)Nc1ccc(Cl)cc1 (stereo not given) 2.15%
CCOc1ccc(NS(=O)(=O)c2ccc(NC(=O)[C@@H]3CCCC[C@@H]3C(=O)O)cc2)cc1 42.4%
CCOc1ccc(NC(=O)C2CC(=O)OC2c2ccccc2)cc1 (stereo not given) -1.92%
CC1=C(C)CC(C(=O)Nc2ccc(C(N)=O)cc2)C(C(=O)O)C1 (stereo not given) 20.2%
CC(C)(C)c1ccc(Oc2ccc(NC(=O)C3CC=CCC3C(=O)O)cc2)cc1 (stereo not given) 3.52%
CC(=O)c1ccn(S(=O)(=O)c2ccc(Cl)cc2)c1 9.38%
CC(=O)Nc1ccc(NC(=O)C2CCCN(c3nnc(-n4cccc4)s3)C2)cc1 (stereo not given) 4.4%
CCNC(=O)NCc1c(C)c(C)n(Cc2ccccc2)c1-n1cccc1 4.1%
CCOc1ccc2[nH]cc(C(=O)NCCCN3CCOCC3)c(=O)c2c1 4.64%
CCCCN1CNC(=S)N(CCc2ccc(OCC)c(OCC)c2)C1 4.53%
C=CCn1c(SCC(=O)NCc2ccc3c(c2)OCO3)nnc1C1CCCCC1 20.8%
Cc1nnc(SCC(=O)NCc2ccc3c(c2)OCO3)n1C -1.94%
Cn1c(SCC(=O)c2ccc3c(c2)OCO3)nnc1C1COc2ccccc2O1 (stereo not given) 10.4%
C=CCn1c(SCC(=O)Nc2cc(C)on2)nnc1C1COc2ccccc2O1 (stereo not given) 9.81%
O=c1[nH][nH]cc1C=Nc1ccccc1Cl 2.22%
Clc1ccc(OCc2nc(-c3ccncc3)no2)cc1 0.59%
COc1ccc(-c2[nH]n(-c3ccc([N+](=O)[O-])cc3)c(=O)c2C=NCc2ccncc2)cc1 -8.57%
CC(C)COC(=O)Nc1ccc(C(=O)O)cc1 13.3%
Cc1cc(C(F)F)n2nc(C(=O)Nc3ccccc3F)nc2n1 1.81%
O=C(O)CCCCCN1C(=O)/C(=C\c2cn(-c3ccccc3)nc2-c2cccs2)SC1=S -1.95%
O=C(O)CCCN1C(=O)/C(=C/c2cn(-c3ccccc3)nc2-c2cccs2)SC1=S 7.34%
Cn1c(=O)c(-c2cc(Br)ccc2N)nc2ccccc21 9.54%
COC(=O)c1c(NC(=O)c2ccoc2C)sc2c1CCC2 -15.6%
NC(=O)c1c(NC(=O)C2CCCO2)sc2c1CCC2 (stereo not given) 40%
CCOC(=O)c1c(NC(=O)c2ccoc2C)sc2c1CCC2 16.6%
NC(=O)c1c(NC(=O)C2CCCO2)sc2c1CCCC2 (stereo not given) 25.2%
O=c1cc(-c2ccc([N+](=O)[O-])cc2)c2cc3c(cc2[nH]1)OCCO3 0.51%
CCc1cccc(C)c1NC(=S)N(CCN(C)C)C(C)c1cccnc1 (stereo not given) 3.46%
CSc1nnc(-c2sc3cc(C(F)(F)F)cnc3c2-c2cccnc2)n1C 2.54%
COc1cc(OC)c2ccc(=O)oc2c1C(CC(=O)N1CCOCC1)c1ccc2c(c1)OCO2 (stereo not given) 11.3%
CCCc1cc(=O)[nH]c(SCCOc2ccc(Cl)cc2)n1 3.09%
CCN=C(NCC)SC1CC(=O)N(c2ccccc2)C1=O (stereo not given) 0.73%
COc1ccc(S(=O)(=O)Nc2ccc(C(F)(F)F)cc2)cc1OC 8.66%
Cn1cnc(S(=O)(=O)Nc2ccc(C(F)(F)F)cc2)c1 8.69%
Cc1cc(NC(=O)CN2CCCCC2C)no1 (stereo not given) 15.1%
CC(/C=N/NC(=O)CSc1nc(C)cc(C)n1)=C\c1ccccc1 11.7%
CC1=NNC(=O)C1CC(=O)N/N=C/C=C/c1ccccc1 (stereo not given) 19.3%
COc1ccccc1/C=C/C=N/NC(=O)CC1C(=O)NN=C1C (stereo not given) 13.6%
CC1=NNC(=O)C1CC(=O)N/N=C/C(Br)=C/c1ccccc1 (stereo not given) 15.5%
COc1ccccc1/C=C\C=N\NC(=O)CCn1nnc2ccccc21 4.22%
CC(=C/c1ccccc1)/C=N/NC(=O)CSc1nc(C)cc(C)n1 22.8%
Cc1ccc(NC(=O)CCC(=O)N/N=C/C=C/c2ccccc2)cc1 16.5%
CC1C(=O)NN=C1C(=O)N/N=C\C(Br)=C\c1ccccc1 (stereo not given) 45.9%
Cc1ccc(C(=O)Nc2cc(=O)n(C)c(=O)n2C)cc1C 1.37%
CCNC(=O)C/C(C)=N/NC(=O)C1CCCCC1 12.5%
CCn1ccnc1CN(C)Cc1nc(-c2ccc(C(=O)OC)cc2)no1 2.83%
O=C(CNS(=O)(=O)c1ccc(C(=O)N2CCOCC2)cc1)N1CCOCC1 -0.01%
COc1ccccc1NC(=S)N1CCC(c2nc3ccccc3o2)CC1 2.4%
CCOC(=O)CCn1c(=S)n(CCC(=O)OCC)c2ccccc21 9.93%
COc1ccc(N2CCN(CC(O)COc3ccc([N+](=O)[O-])cc3)CC2)cc1 (stereo not given) 4.37%
NC(=O)c1cccc(CC(=O)c2ccccc2)c1 -5.22%
O=C(Cc1ccccc1)c1c[nH]c(C(=O)O)c1 -7.97%
O=c1[nH]nc(N/N=C/c2ccccc2OC(F)F)c(=O)[nH]1 3.73%
CC(=O)Nc1scc(C)c1-c1nc2ccccc2s1 -9.4%
O=C(O)CCC(=O)Nc1nc2ccccc2s1 16.1%
Cc1csc(NC(=O)CSCC(=O)O)c1-c1nc2ccccc2s1 1.7%
Cc1cccc(C)c1NC(=O)CCCSc1nc2ccccc2s1 2.06%
